The structures appear in SMILES notation. Hit rate of the full screen: of about 10,000 compounds, about 25 (0.2%) were called active. This is one part of a sample in which actives are shown more often than they occur. Entries with a potency or affinity are not part of this list. Values without a mark were called inactive.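 How the source made its calls: active means top tenth filtered wells with inhibition above zero that passed visual or statistical confirmation; inactive means the rest, including hits rejected on review.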

This assay is described as follows: inhibitors of TNFa-induced VCAM-1 surface display, imaging, high-content imaging, pooled HUVEC, TNFa stimulus (AID 456).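 On inhibition: VCAM-1 immunofluorescence minus red nonspecific channel after plate median normalization.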 The settings on record: HUVEC TNFa-induced VCAM-1 surface expression, immunofluorescence imaging;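 compounds screened at 5 µM final in the well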.
The inhibition is how much of the control response was suppressed. Regarding `CCC1CCCCN1CCCNC(=O)CC1Oc2ccc(C)cc2NC1=O` (centres undefined), the inhibition result was “inactive”. To `O=C(c1cnn2c1NC(c1ccco1)CC2C(F)(F)F)N1CCN(c2cccc(Cl)c2)CC1` (centres undefined) belongs “inactive”; to `CC1(C)C(c2ccccc2)=NC(c2ccccc2)N1O` (centres undefined), “inactive”; to `CCN1C(=O)c2cccc3c(NC(=O)c4ccc5c(c4)OCCO5)ccc1c23`, “inactive”. To `CCOC(=O)CNC(=O)c1c(C)nn(-c2ccccc2)c1Cl` belongs “inactive”; to `CC1(C(=O)NC2CCCCC2)CCC(=O)N1Cc1cccs1` (centres undefined), “inactive”; to `O=C(c1csc2ccccc12)N1CCCCCC1`, “inactive”. In the case of `COC(=O)c1ccccc1NC(=O)CSc1nc2c(c(=O)n(C)c(=O)n2C)n1C` it was “inactive”; in that of `Cc1ccc(-c2cc(C(F)F)n3ncc(C(=O)N4CCN(c5ccccn5)CC4)c3n2)cc1`, 80.5% (active). In the case of `CCCC(=O)O[C@]1(C(=O)CCl)[C@@H](C)C[C@H]2[C@@H]3CCC4=CC(=O)C=C[C@]4(C)[C@@]3(F)C(=O)C[C@@]21C`, the inhibition entry is “inactive”.

Regarding `CN(C)c1ccc(NC(=O)CSCc2nc3c(nnn3Cc3ccc(F)cc3)c(=O)[nH]2)cc1`, the inhibition result was “inactive”. In the case of `CS(=O)(=O)N1CCN(c2ccccc2NC(=O)c2ccc(-c3ccc(Cl)cc3Cl)o2)CC1` it was 70.7% (active); in that of `CCN(CC(=O)Nc1ccc(S(N)(=O)=O)cc1)S(=O)(=O)c1cc(C)ccc1OC`, “inactive”.

With `CN(c1ccccc1)C(c1ccc(F)cc1)c1nnnn1CC1CCCO1` (centres undefined), the inhibition result is “inactive”. In the case of `COc1ccc(S(=O)(=O)Cc2ccc(C(=O)N3CCN(Cc4ccccc4)CC3)o2)cc1` it was “inactive”; in that of `CCOC(=O)Cn1nc(-c2ccc(Cl)cc2)cc1N`, “inactive”; in that of `Cc1ccc(Nc2nc(N)nc(CN3CCN(Cc4ccc5c(c4)OCO5)CC3)n2)cc1`, “inactive”. To `Cc1cc(NS(=O)(=O)c2ccc(NC(=O)C(C)N3C(=O)c4ccccc4C3=O)cc2)nc(C)n1` (centres undefined) belongs “inactive”; to `O=C(Nc1ccccc1N1CCN(C(=O)c2ccc(Cl)cc2)CC1)c1cc2ccccc2o1`, “inactive”. To `O=S(=O)(Nc1ccccn1)c1ccc(Oc2ccccc2)cc1` belongs “inactive”. `CCCCn1cnc2c(c1=O)c1nc3ccccc3nc1n2Cc1ccc2c(c1)OCO2`: the inhibition result is “inactive”. To `Cc1cccn2c(=O)c3cc(C#N)c(=NC(=O)c4ccncc4)n(Cc4ccco4)c3nc12` belongs “inactive”; to `CNC(=O)CSc1nnc(-c2cc(C)cc(C)c2)o1`, “inactive”; to `Cc1ccc2oc(=O)c3cnn(CC(=O)N4CCCCC4C)c3c2c1` (centres undefined), “inactive”. To `COCCn1c(COc2ccc(Cl)cc2)nnc1SCC(N)=O` belongs “inactive”. To `COc1ccc2cc(CN(CCO)C(=O)c3ccccc3F)c(=O)[nH]c2c1` belongs “inactive”; to `Cn1c(=O)c2c(nc(SCCCC#N)n2Cc2ccccc2F)n(C)c1=O`, “inactive”; to `C=C(Cl)COC(=O)[C@H]1C2C=CC(C2)C1C(=O)O` (some centres undefined), “inactive”.

In the case of `COc1ccc(CCNC(=O)C2CCN(Cc3nc(-c4cccc(Cl)c4)oc3C)CC2)cc1OC`, the inhibition was 76.3%.

Regarding `COC(=O)C1=C(C)n2nnnc2NC1c1ccc(Cl)cc1` (centres undefined), the inhibition result is “inactive”. To `CCOC(=O)N1CCC(N2C(=O)c3ccccc3C2Nc2cc(Cl)c(OC)cc2OC)CC1` (centres undefined) belongs 72.7% (active). To `CCOC(=O)C1CCCN(C(=O)CNS(=O)(=O)c2ccc(Br)s2)C1` (centres undefined) belongs “inactive”. In the case of `O=S(=O)(NCCCCCNS(=O)(=O)c1ccccc1)c1ccccc1` it was “inactive”; in that of `CC1CCc2nn(CC(=O)NCc3ccc4c(c3)OCO4)cc2C1` (centres undefined), “inactive”; in that of `O=C(CC(SCCO)c1ccc2c(c1)OCO2)c1ccco1` (centres undefined), “inactive”.

Consider `CN(C)CCCN1c2ccccc2Sc2ccc(C(F)(F)F)cc21`, for which the inhibition result is “inactive”. As to `CCOC(=O)CSc1nc2ccccc2c(=O)n1CCN1CCOCC1`, the inhibition result is “inactive”. As to `c1cc(C(c2nnnn2C2CCCC2)N2CCOCC2)ccn1` (centres undefined), the inhibition result is “inactive”. On to `COc1cccc(NC(=O)CN2CCN(c3ccccc3F)CC2)c1`, for which the inhibition result is “inactive”. In the case of `O=C(NCC1CCCO1)c1ccc(C(=O)NCC2CCCO2)cc1` (centres undefined), the inhibition entry was “inactive”. In the case of `COc1ccc2cc(C(c3nnnn3C(C)(C)C)N3CCc4ccccc4C3)c(=O)[nH]c2c1` (centres undefined) it was “inactive”; in that of `CC(=O)OCC(=O)[C@H]1CC[C@H]2[C@@H]3CCC4=CC(=O)CC[C@]4(C)[C@H]3CC[C@]12C`, 78.2% (active). To `CC(=O)[C@H]1CC[C@H]2[C@@H]3CCC4=CC(=O)CC[C@]4(C)[C@H]3CC[C@]12C` belongs 87.1%; to `C[C@]12CC[C@H]3[C@@H](CCC4=CC(=O)CC[C@@]43C)[C@@H]1CC[C@@H]2C(=O)CO`, 72.2%.

On to `CCOc1ccc(N(CC(=O)Nc2ccc(C)c(C)c2)S(=O)(=O)c2c(C)noc2C)cc1`, for which the inhibition result was “inactive”. In the case of `CCOC(=O)CN1CC23C=CC(O2)C(C(=O)Nc2ccc(OCC)cc2)C3C1=O` (centres undefined) it was “inactive”. As to `COc1ccc(NC(=O)CN(c2cc(C)cc(C)c2)S(=O)(=O)c2c(C)noc2C)cc1OC`, the inhibition entry was “inactive”.

Turning to `Cc1cnc(C(=O)Nc2ccc(N3CCOCC3)cc2)cn1`, the inhibition entry is “inactive”.

As for `Cc1cc(Br)c(S(=O)(=O)n2nnc3ccccc32)cc1C`, the inhibition entry is “inactive”. In the case of `COC(=O)c1cc(=O)n(Cc2ccc3c(c2)OCO3)c(=Nc2ccccc2)s1` it was 96.4%; in that of `Cc1ccc2c(c1)NC(=O)C(CC(=O)NC1CCCCC1C)O2` (centres undefined), “inactive”.

Take `COc1cc(CNc2ccc(N3CCOCC3)c(C(=O)O)c2)ccc1OCC(N)=O`: the inhibition result is “inactive”. To `CCSc1oc(-c2cccs2)nc1S(=O)(=O)c1ccccc1` belongs “inactive”. In the case of `O=C(CSc1nnc(-c2cccnc2)o1)Nc1ccccn1` it was “inactive”. In the case of `Cc1cccc(-c2nnc(SCC#N)n2-c2cccc(Cl)c2)c1` it was “inactive”.

In the case of `Cc1ccc(-c2[nH]nc3c2C(c2ccc(OC(=O)N4CCOCC4)cc2)C(C#N)=C(N)O3)cc1` (centres undefined), the inhibition entry is “inactive”. To `CCCCC(=NCCO)C1=C(O)C(C(=O)OC)C(C)(C)CC1=O` (centres undefined) belongs “inactive”; to `CCOc1ccc2cc(C#N)c(SCC(=O)N3CCC(C)CC3)nc2c1`, 69.1% (active). On to `COc1ccccc1N1CC(C(=O)Nc2cccc(C(=O)O)c2)CC1=O` (centres undefined), for which the inhibition entry is “inactive”. In the case of `CCOc1ccc2cc(C#N)c(SCC(=O)N3CCCC3)nc2c1` it was “inactive”; in that of `CCOc1ccc2cc(C#N)c(SCC(=O)N3CCOCC3)nc2c1`, “inactive”. In the case of `C#CCN1C(=O)C(O)(CC(=O)c2cccc(OC)c2)c2ccccc21` (centres undefined), the inhibition entry was “inactive”. For the compound `COCc1nnc(NC(=O)CCCOc2ccccc2)s1`, the inhibition entry was “inactive”.

On to `CCOc1ccc(C(c2nnnn2Cc2ccccc2)N2CCN(C(=O)c3ccco3)CC2)cc1` (centres undefined), for which the inhibition result is “inactive”.
